From PubChem BioAssay
CtBP-E1A inh – blocks the CtBP interaction with E1A. hit rate 0.49% among 340,000. activity change, % (test concentration not listed). AlphaScreen GST-E1A/His-CtBP binding, 1536-well; active compounds read low; in the data active means activity change below about -65%; inconclusive means mostly about -30% to -63%
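Steps: dispense buffer (Tris pH 8.0, NaCl 300 mM, TCEP 1 mM, BSA, Tween 20); add 5X protein mix (GST-E1A, His-CtBP, 125 nM each); pin 23 nL compound; 2 h at 37 °C, dark; add 5X beads (50 ug/mL); 1 h; read.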
RGS4 inh – inhibitors of human regulator of G protein signaling 4; P49798; Transcreener GDP fluorescence polarization, RGS4-accelerated GTP hydrolysis; Potency, µM (doses to about 114 µM), hits mostly inhibitors; hit rate 0.039% among 390,000; AID 504845; further: nearly all actives have a fitted effect of over 75% in size
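MLSMR compounds (23 nl, pin-transferred) preincubated 10 min at room temperature with a 500nM (2x) first reagent, then RGS4 at 900nM (2x) plus Transcreener GDP mix added; fluorescence polarization (620/688 nm) read before and after 90 min at 30 °C.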
PI4K2A block – blocks human PI4K2A kinase activity; Q9BTU6; purified PI4K2A, ADP-Glo luminescence, 1 h; active compounds read low; activity change, negative = inhibition, % at 76.9 µM; hit rate 0.13% among 420,000; AID 1346378; in the data active means activity change below about -50%; inconclusive means mostly about -30% to -49%
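ADP-Glo luminescence measured ADP generated by PI4K2A enzyme (4 ug/mL before mixing) with 1.2 mM PI substrate (pre-mix) and 300 microM ATP (pre-mix). Tris pH7.5 buffer with MgCl2, Triton X-100; 1 h reaction at ambient temperature.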
Six1-Eya2 blk – inhibitors of human Six1/Eya2 interaction; hit rate 0.56% among 360,000; Q15475+O00167; AlphaScreen GST-Six1/His-Eya2 binding, biochemical; active compounds read low; activity change, % (no concentration beside the values); AID 651725; in the data active means activity change below about -65%; inconclusive means mostly about -30% to -63%
Target sequence (O00167 whole entry, looked up): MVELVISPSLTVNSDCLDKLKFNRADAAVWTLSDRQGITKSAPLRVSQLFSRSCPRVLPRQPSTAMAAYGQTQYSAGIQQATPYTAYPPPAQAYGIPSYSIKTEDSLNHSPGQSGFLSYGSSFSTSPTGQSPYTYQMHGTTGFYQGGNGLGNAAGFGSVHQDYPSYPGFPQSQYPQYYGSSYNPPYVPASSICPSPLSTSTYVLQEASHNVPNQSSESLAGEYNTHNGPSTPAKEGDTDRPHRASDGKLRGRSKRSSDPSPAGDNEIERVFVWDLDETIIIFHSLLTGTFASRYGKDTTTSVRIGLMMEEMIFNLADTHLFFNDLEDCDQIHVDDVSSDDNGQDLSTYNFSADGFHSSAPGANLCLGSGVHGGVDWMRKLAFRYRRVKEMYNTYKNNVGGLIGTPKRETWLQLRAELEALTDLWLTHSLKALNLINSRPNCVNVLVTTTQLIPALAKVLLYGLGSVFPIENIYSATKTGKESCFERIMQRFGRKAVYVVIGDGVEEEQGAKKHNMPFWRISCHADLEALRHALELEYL
Target sequence (Q15475 whole entry, looked up): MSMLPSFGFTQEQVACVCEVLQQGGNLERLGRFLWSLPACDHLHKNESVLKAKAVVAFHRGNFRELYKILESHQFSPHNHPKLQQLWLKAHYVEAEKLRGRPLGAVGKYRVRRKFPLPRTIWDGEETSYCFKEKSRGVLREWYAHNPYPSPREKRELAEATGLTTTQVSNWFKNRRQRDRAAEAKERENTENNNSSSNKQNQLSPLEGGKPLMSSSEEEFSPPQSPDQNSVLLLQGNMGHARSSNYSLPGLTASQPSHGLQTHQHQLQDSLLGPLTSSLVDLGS
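Compounds are tested against tagged Six1 and Eya2 proteins bridged by glutathione donor and nickel acceptor beads; after a one-hour incubation at 37 °C without light, AlphaScreen emission is recorded.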
USP2a block – blocks human ubiquitin-specific protease USP2a; Potency, µM (doses to about 38.3 µM), actives largely listed as inhibitors; AID 463254; O75604; USP2 core, Ub-CHOP2 coupled fluorogenic reporter, 485/531; hit rate 0.01% among 330,000
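USP2 core (10nM final) preincubated 30min RT with compound in 20mM Tris-HCl pH 8.0, 2mM CaCl2, 2mM beta-mercaptoethanol, 0.05% CHAPS; 25nM Ub-CHOP2 plus 25nM reporter substrate added, fluorescence (Ex485/Em531) read after 60min.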
Eya2 inh – Eya2 (human) phosphatase inhibition; O00167; recombinant Eya2, OMFP fluorescence dephosphorylation (OMFP is methylfluorescein phosphate); Potency, µM (highest dose often 76.9 µM), actives largely listed as inhibitors; hit rate 0.006% among 330,000
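Eya2 protein (added as 0.2 uM solution) was preincubated with compound for 10 min at ambient temperature in 50 mM HEPES pH 7.5, 50 mM NaCl, 5 uM MgCl2, 0.05% BSA, 1 mM DTT. OMFP (added at 50 uM) then reacted 10 min; fluorescence read at 485/525 nm.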
A number is an active result; . = inactive; ? = inconclusive; / = no result given; ! = a repeat was not active; [ ] = remark or other dose. Compounds with a hit are over-represented: about 0.72% of the library has one in this group of screens. Unless noted, the call rests on the fitted dose curve; in most records, active means well fitted curve in the direction sought with a large enough effect; inconclusive means small, poorly fitted or top-dose-only effect, or another doubt; inactive means no such curve, though single readings can be large; an effect the other way counts as inactive or inconclusive.

SMILES | CtBP-E1A inh | RGS4 inh | PI4K2A block | Six1-Eya2 blk | USP2a block | Eya2 inh
CCCOCc1cc(CN2CCN(c3cccc(Cl)c3)CC2)c(O)c2ncccc12 | / | . | . | / | / | /
CC(C)Oc1ccc(/C=N/NC(=O)c2ccc(N(Cc3ccccc3)S(C)(=O)=O)cc2)cc1 | . | . | . | . | . | .
COc1cc(/C=C/[N+](=O)[O-])ccc1OC(=O)/C=C/c1ccc(F)cc1 | -90.1 | . | . | ? | . | .
CCOC(=O)c1ccc(NC(=O)CSc2nc3ncc(Br)c(C)c3[nH]2)cc1 | / | . | . | / | / | /
CCC(=O)Oc1ccc(-c2cnc3ccccc3n2)cc1 | . | . | -65 | . | . | ?
CCCCNc1c(-c2ccccn2)nc2nc(C)cc(C)n12 | ? | / | . | -88 | / | /
O=C(NC1CC(=O)N(c2cccc(F)c2)C1)c1ccc(S(=O)(=O)N2CCCC2)cc1 (stereo unspecified) | / | . | . | / | / | /
COc1cccc(/C=N/NC(=O)C(=O)NCc2cccnc2)c1O | -92.1 | . | . | -89.3 | . | .
COc1ccc2c(c1)CN1C(=O)N(CC(C)C)S(=O)(=O)CC21 (stereo unspecified) | / | / | . | / | / | /
COc1cc(/C=N/NC(=O)c2sc(N)c(C#N)c2C)ccc1O | -83 | . | . | -71 | . | .
COc1cc(OC)c(OC)cc1/C=N/NC(=O)c1ccc(=O)n(C)c1 | . | . | . | . | . | .
Cc1nnc2ccc(-c3cccc(NC(=O)c4ccc(Br)o4)c3)nn12 | -65 | . | . | ? | . | .
COc1cccc(/C=N/NC(=O)CNC(=O)c2cccnc2)c1O | -86.9 | . | . | -71.2 | . | .
Cc1ccc(CNc2ccc3nnc(-c4ccccc4)n3n2)cc1 | . | . | . | . | . | .
O=C(N/N=C/c1ccc(O)cc1O)C(=O)N/N=C/c1ccc(O)cc1O | -92.5 | . | . | -68.4 | . | .
CN=c1nc(-c2ccccc2)n(-c2ccccc2)s1 | . | 3.8µM | . | . | . | .
C/C=C/c1cccc(-c2nc(C(=O)NC3CCC3)cc3c2[C@H](CCO)N(S(=O)C(C)(C)C)C3)c1 (stereo partly specified) | . | / | . | . | / | /
O=C(O)c1ccc2c(c1)[C@@H]1C=CC[C@@H]1[C@H](c1ccccn1)N2 | . | ? | . | -77 | / | /
Oc1ccccc1/C=N/Nc1nc2ccccc2o1 | -77.1 | . | . | -71.6 | . | .
NC(=O)c1ccccc1NC(=O)c1cccc(C(=O)Nc2ccccc2C(N)=O)n1 | -76.1 | . | . | -83.0 | / | /
COc1cc(NC(=O)CSc2nc3ncccc3o2)cc(OC)c1 | / | . | . | / | / | /
O=C(O)c1cccc2cccc(-c3c4ccc(=O)c(O)c-4oc4c(O)c(O)ccc34)c12 | . | ? | -55 | -76 | / | /
Cc1ccc2nc(-c3ccc(C)o3)c(NC3CCCC3)n2c1 | / | . | / | / | / | /
CCN(CC)c1ccc(C(=C2C=CC(=[N+](CC)CC)C=C2)c2cc(S(=O)(=O)O)ccc2S(=O)(=O)[O-])cc1 | / | / | -51 | / | / | /
CCCCCCCCCCCCCCCCCCc1ccc(C(=O)/C=C\C(=O)O)cc1 | / | . | / | / | / | /
SMILES | CtBP-E1A inh | RGS4 inh | PI4K2A block | Six1-Eya2 blk | USP2a block | Eya2 inh
Cn1nc(C(=O)Nc2nc(-c3ccccn3)cs2)c2ccccc2c1=O | -90.7 | ? | . | -91.4 | . | .
N#Cc1ccc(NC(=O)COC(=O)c2cccc(S(=O)(=O)N3CCCC3)c2)cc1 | . | / | . | . | / | /
N#C/C(=C\c1ccc(C(=O)O)cc1)c1ccccn1 | . | . | -65 | . | . | .
COc1ccc(CNCc2c(C(=O)O)n(Cc3ccc(F)cc3)c3cc(C)ccc23)cc1OC | / | . | . | / | / | /
COc1cccc(Cc2nc3ccccc3nc2SCC(=O)N2CCCc3ccccc32)c1 | / | . | . | / | / | /
Cc1ccc(-c2nc(-c3cccnc3)no2)cc1 | . | . | . | . | / | /
CC(C(=O)O)c1ccc2c(c1)CC(=O)c1ccccc1S2 (stereo unspecified) | / | / | . | / | / | /
O=C(Nc1ccccn1)c1ccc2c(c1)OCCO2 | . | . | . | . | . | .
Cc1csc(NC(=O)CSc2ccc(-c3ccccn3)nn2)n1 | / | . | . | -86 | . | .
NC(=O)c1cc[n+](CC2=C(C(=O)[O-])N3C(=O)[C@@H](NC(=O)Cc4cccs4)[C@H]3SC2)cc1 | / | / | . | / | / | /
COc1cc(/C=N/NC(=O)CN(Cc2ccco2)S(=O)(=O)c2ccccc2)ccc1O | -92 | . | . | -82 | . | .
O=C(Oc1cccc2cccnc12)c1ccc(N2C(=O)C3C4CCC(C4)C3C2=O)cc1 (stereo unspecified) | ? | . | . | -88.8 | . | .
O=C1C(=Cc2ccc(F)cc2)CCc2ccccc21 | . | / | -73 | . | / | /
CC(=O)O[C@H]1CC[C@@]2(C)C(=CC[C@@H]3[C@@H]2CC[C@]2(C)C(C(C)=O)=CC[C@@H]32)C1 | / | / | . | / | / | /
O=C(CSc1nc2c([nH]c3ccccc32)c(=O)n1-c1ccc(Cl)cc1)N1CCOCC1 | / | . | . | / | / | /
NC(=O)C1=CN([C@@H]2O[C@H](COP(=O)(O)OP(=O)(O)OC[C@H]3O[C@@H](n4cnc5c(N)ncnc54)[C@H](O)[C@@H]3O)[C@@H](O)[C@H]2O)C=CC1 | / | / | . | / | / | /
CN(C)[C@@H](CCOc1cccc2ccccc12)c1ccccc1 | / | / | . | / | / | /
O=C(O)c1cccc(Nc2nc(-c3cccnc3)nc3ccccc23)c1 | ? | . | . | -80 | . | .
CN(C)c1ccc(-c2ccc(C3C4C=CCCC4(C)C(=O)N3Cc3ccccc3)c(F)c2)cc1 (stereo unspecified) | / | . | / | / | / | /
Cc1c(Cl)ccc2sc(N3CCN(C(=O)CS(=O)(=O)c4ccccc4)CC3)nc12 | / | . | . | / | / | /
Cc1ccc(O)c(N=NC2=C(O)CC(C)(C)CC2=O)c1 | . | . | . | -90 | . | .
O=[N+]([O-])c1cc(Cl)cc(/C=N\Nc2ccccn2)c1O | -87.3 | .[11.4 µM] | . | -94.7 | . | .
O=C(c1ccc(F)cc1)c1cc2ccc(O)cc2oc1=O | . | . | -88 | . | . | .
CCOc1ccc(-c2cc3nc(C4CCN(C(=O)OC(C)(C)C)CC4)c(C(=O)Nc4cccc(Cl)c4C)cn3n2)cc1 | / | . | . | / | / | /
CCOc1ccc(/C=C/c2nc3ccccc3n2S(=O)(=O)c2cccc(Cl)c2)cc1 | / | . | -70.1 | / | / | /
COc1ccc(C2=Nn3c(nnc3-c3ccccn3)SC2)cc1 | ? | . | . | -67.1 | . | .
Cn1nc(C(=O)Nc2cccnc2)c2ccccc2c1=O | ? | . | . | ? | . | .
NS(=O)(=O)c1cc2c(cc1Cl)CN(C1CCCCC1)C2=O | / | / | . | / | / | /
Cc1cc(=O)[nH]c(NN=Cc2c(Cl)cccc2Cl)n1 | . | . | . | . | / | /
